In PubChem BioAssay AID376 (PDSP, 2006) one finds hERG blockade data, which are given here for 34 compounds.

Among all 2,000 compounds or so, about 250 (12%) were called active. No stated cut-off is given here; in the data, active means hERG blockade below about -20% or above about 20%; inactive means in between. The entries come from a sample that favours actives as a whole.

For the assay, the target named is Voltage-gated inwardly rectifying potassium channel KCNH2 (Homo sapiens) (UniProt Q12809). The assay is described as follows: modulators of KCNH2 ion channel function, cellular (AID 376).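 Further: 0% = buffer alone and 100% = reference blocker.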 The conditions noted are these: hERG-expressing cells, channel activity single-concentration screen; concentration not given here. Background: The hERG channel carries a current that helps repolarise heart muscle cells.
Sequence of Voltage-gated inwardly rectifying potassium channel KCNH2 (Homo sapiens) (Q12809 whole entry, looked up): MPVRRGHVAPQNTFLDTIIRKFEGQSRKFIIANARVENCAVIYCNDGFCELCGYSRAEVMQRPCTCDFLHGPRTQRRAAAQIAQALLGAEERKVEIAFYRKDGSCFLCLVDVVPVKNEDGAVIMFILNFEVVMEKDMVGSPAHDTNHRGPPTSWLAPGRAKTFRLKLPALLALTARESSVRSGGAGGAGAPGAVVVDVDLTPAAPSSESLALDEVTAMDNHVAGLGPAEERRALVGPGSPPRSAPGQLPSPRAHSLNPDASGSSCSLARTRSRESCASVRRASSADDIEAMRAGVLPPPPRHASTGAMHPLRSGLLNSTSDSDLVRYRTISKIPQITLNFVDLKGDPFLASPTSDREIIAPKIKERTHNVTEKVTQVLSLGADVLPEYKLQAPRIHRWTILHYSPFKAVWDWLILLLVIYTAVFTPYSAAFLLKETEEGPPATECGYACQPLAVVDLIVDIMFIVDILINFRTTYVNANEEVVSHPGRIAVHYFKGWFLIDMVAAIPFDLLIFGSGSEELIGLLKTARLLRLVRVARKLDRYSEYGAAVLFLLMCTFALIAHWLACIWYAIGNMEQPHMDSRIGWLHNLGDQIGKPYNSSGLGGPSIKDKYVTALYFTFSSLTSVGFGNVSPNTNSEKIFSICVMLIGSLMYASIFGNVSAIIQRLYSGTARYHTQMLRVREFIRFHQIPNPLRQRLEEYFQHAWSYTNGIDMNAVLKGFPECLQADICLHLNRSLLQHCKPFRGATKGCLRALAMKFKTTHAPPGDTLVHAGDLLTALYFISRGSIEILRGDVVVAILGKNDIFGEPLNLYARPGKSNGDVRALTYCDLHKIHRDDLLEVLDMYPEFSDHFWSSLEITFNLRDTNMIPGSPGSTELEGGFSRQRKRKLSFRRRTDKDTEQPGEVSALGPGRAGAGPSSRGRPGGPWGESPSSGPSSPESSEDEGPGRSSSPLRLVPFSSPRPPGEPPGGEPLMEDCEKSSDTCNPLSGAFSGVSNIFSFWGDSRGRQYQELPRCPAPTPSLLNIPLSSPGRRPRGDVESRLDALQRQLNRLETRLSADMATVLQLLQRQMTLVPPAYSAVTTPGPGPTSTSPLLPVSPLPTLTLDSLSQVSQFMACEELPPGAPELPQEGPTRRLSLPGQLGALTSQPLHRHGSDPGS
Turning to `O=C(CC(C(=O)O)N1CCOCC1)c1ccccc1` (centres undefined), the hERG blockade is 7.79% (inactive).
For `N=C(N)C(N=Nc1ccccc1)C(=N)N` (centres undefined), the hERG blockade was 14.2% (inactive).
On to `O=C(O)CCC(=O)Nc1ccc2ccccc2c1`, for which the hERG blockade was 10% (inactive).
For `O=C(O)c1ccc(S(=O)(=O)N=Nc2c(O)[nH]c3ccccc23)cc1`, the hERG blockade is -4.01% (inactive).
The figure for `CC(CNC(N)=O)NC(N)=O` (centres undefined) is 2.5% (inactive).
For `O=c1[nH][nH]c(=S)c(=O)[nH]1`, the hERG blockade was 4.97% (inactive).
Take `CCC(=O)Nc1ncnc2ncn(C(=O)CC)c12`: the hERG blockade was 12.6% (inactive).
For the compound `CN(Cc1cc(Br)cc(Br)c1O)Cc1c(O)ccc2ccccc12`, the hERG blockade is 16% (inactive).
For the compound `NCCSCc1ccccc1Cl`, the hERG blockade is 6.42% (inactive).
The figure for `N=C(N)SCc1nc(-c2ccc(Cl)cc2)no1` is -25.1% (active); for `OC(COc1ccccc1)CN1CCCCC1` (centres undefined) it is -2.64% (inactive); for `Oc1c(Cl)cc(CN(Cc2cc(Cl)c(O)c(Cl)c2)C2CCCCC2)cc1Cl` it is 1.49% (inactive).
Consider `Clc1cccc(Cl)c1C(Nc1nncs1)Nc1nncs1`, for which the hERG blockade was -3.96% (inactive).
On to `O=C(Nc1ccc(-c2cn3ccccc3n2)cc1)c1cc(Br)ccc1O`, for which the hERG blockade was 6.36% (inactive).
As to `O=C(O)c1ccc(OCc2ccccc2)c(Cl)c1`, the hERG blockade was 4.92% (inactive).
Take `Cc1ccc(NC(c2ccccc2)c2ccc3cccnc3c2O)cc1` (centres undefined): the hERG blockade was -7.23% (inactive).
As for `Cc1ccc(S(=O)(=O)NCc2cccc([N+](=O)[O-])c2)cc1`, the hERG blockade was 14.6% (inactive).
The figure for `CN1CCN(Cc2nc3cccc4c3c([n+]2[O-])-c2ccccc2-4)CC1` is 39.2% (active); for `N#CC(N=Nc1ccccc1C(=O)O)C(N)=O` (centres undefined) it is -0.342% (inactive); for `O=C(O)CCCCn1cnc2c(=S)nc[nH]c21` it is 6.53% (inactive).
The same measure for `CC(C)(C)c1ccc(CN2CCN(C(c3ccccc3)c3ccc(Cl)cc3)CC2)cc1` (centres undefined): 23.1% (active); for `O=C1C(=O)c2ccccc2C(O)=C1C(C1=C(O)c2ccccc2C(=O)C1=O)c1ccc(Cl)cc1`: 17.5% (inactive).
On to `CN(C)CCC=C1c2ccccc2Sc2ccc(Cl)cc21`, for which the hERG blockade is 66.2% (active).
For `Cn1c(=O)c2[nH]c(CCS)nc2n(C)c1=O`, the hERG blockade is 5.6% (inactive).
In the case of `O=S(=O)(O)n1ccnc1` (tested in a mixture with another compound), the hERG blockade is -15.4% (inactive).
Regarding `Cn1ncc2c(Cl)ncnc21`, the hERG blockade is 12.1% (inactive).
`COc1cc(CN2CCCCC2)cc2cc(C(=O)O)c(=O)oc12`: the hERG blockade was 4.84% (inactive).
The same measure for `COc1cc(C(=O)O)c([N+](=O)[O-])c(OC)c1OC`: 23.9% (active).
`C[N+](C)(C)c1cc2c(nn1)Nc1ccccc1S2`: the hERG blockade is 43.5% (active).
For `CN(CCc1ccccn1)c1ccc2c(c1)C(=O)c1ccccc1-2`, the hERG blockade is 75.4% (active).
For `CN(N=Cc1ccccc1O)c1ccc2ccccc2n1`, the hERG blockade is -0.991% (inactive).
As for `O=C1C2=C(Nc3cc([N+](=O)[O-])ccc3N2)OC1c1c[nH]c2ccc(COc3ccccc3)cc12` (centres undefined), the hERG blockade was 4.4% (inactive).
With `NN(CC(=O)O)CC(=O)O`, the hERG blockade is 0.375% (inactive).
Turning to `c1ccc(-c2cnc(-c3ccc(-c4ncc(-c5ccccc5)o4)cc3)o2)cc1`, the hERG blockade is -6.76% (inactive).
